# Assay results published in PubChem BioAssay (NCATS).
# Results filed as inconclusive are left out. Calls of active or inactive are those of the source. Calls follow the shape of the full dose curve.
# Target: Peroxisome proliferator-activated receptor delta (Homo sapiens) (UniProt Q03181)
# Test: qHTS assay for small molecule agonists of peroxisome proliferator-activated receptor delta signaling (AID 588534)
# Conditions: HEK293T PPARdelta-UAS-bla, beta-lactamase ratio, 18 h; series mostly up to 76.7 µM
# In short: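 Titration series tested in agonist mode on beta-lactamase reporter cells; 18 hrs at 37 C after a 5 hr pre-incubation. Readout: CCF4 fluorescence, 2 hrs RT. Hill equation gives EC50 and maximal response.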
# Sequence of Peroxisome proliferator-activated receptor delta (Homo sapiens) (Q03181 whole entry, looked up): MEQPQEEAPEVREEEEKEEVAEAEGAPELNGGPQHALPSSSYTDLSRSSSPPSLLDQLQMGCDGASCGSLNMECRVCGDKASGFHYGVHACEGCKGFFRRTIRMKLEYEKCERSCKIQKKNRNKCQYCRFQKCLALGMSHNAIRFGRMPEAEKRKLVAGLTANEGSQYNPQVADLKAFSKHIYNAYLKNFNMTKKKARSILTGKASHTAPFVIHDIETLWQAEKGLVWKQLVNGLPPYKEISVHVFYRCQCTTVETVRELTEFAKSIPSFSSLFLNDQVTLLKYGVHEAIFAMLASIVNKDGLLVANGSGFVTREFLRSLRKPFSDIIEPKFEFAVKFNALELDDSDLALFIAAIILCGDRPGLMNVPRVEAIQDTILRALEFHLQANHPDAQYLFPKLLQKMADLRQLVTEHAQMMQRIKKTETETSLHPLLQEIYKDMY
row,SMILES,outcome
1,O=C(O)c1ccc(C(=O)O)cc1,inactive
2,CC(C)C=O,inactive
3,COCCO,inactive
4,NCCCCCCN,inactive
5,CS(=O)(=O)c1ccc(Cl)cc1,inactive
6,CC(O)COC(C)(C)C (stereo not drawn),inactive
7,FC(F)(F)c1ccc(Cl)c(Cl)c1,inactive
8,C=CCOc1nc(OCC=C)nc(OCC=C)n1,inactive
9,C1CCC2OC2C1 (stereo not drawn),inactive
10,CCCCOC(=O)[C@@H](C)Oc1ccc(Oc2ccc(C(F)(F)F)cn2)cc1,inactive
11,Nc1cc([N+](=O)[O-])ccc1O,inactive
12,Nc1ccc(Cl)cc1[N+](=O)[O-],inactive
13,CC(=O)c1nccs1,inactive
